Experimental data taken from PubChem BioAssay (EPA / NIEHS).
The source made the active and inactive calls. How the source made its calls: active means hit-call score of the fitted dose curve at least 0.9, where 1 is the maximum; inactive means score below 0.9.

Experiment: CCTE_Harrill_HTTr_Apoptosis_MCF7: CCTE's 6-hour Apoptosis Assessment for the High-Throughput Transcriptomics (HTTr) Platform, in MCF-7 cells cultured in DMEM + 10% fetal bovine serum, Harrill Lab (AID 2284011)
From the text: This is a cell-based assay that evaluates apoptosis using high content imaging to evaluate activation of caspase-3/7 using the CellEvent Caspase 3/7 Green detection reagent in 384-well format.One of seven assay components measured from the CCTE_Harrill_HTTr_Apoptosis assay. This was part of a full screening experiment. This is a cell-based assay that evaluates apoptosis in MCF-7 cells cultured in DMEM + 10% fetal bovine serum. High content imaging is used to evaluate activation of caspase-3/7 using the CellEvent Caspase 3/7 Green detection reagent. Measurements are taken at 6 hours after chemical dosing in 384-well format.The assay component endpoint CCTE_Harrill_HTTr_Apoptosis_MCF7 was analyzed with bidirectional fitting relation to DMSO as the negative control and baseline of activity. Using a type of viability reporter, gain-of-signal activity can be used to evaluate activation of caspase-3/7 using the CellEvent Caspase 3/7 Green detection reagent to understand changes in apoptosis. To generalize the intended target to other relatable targets, this assay endpoint is annotated to cell cycle, where the subfamily is apoptosis.
Chemicals were tested in MCF7 cells in an eight point dilution series with a six hour exposure duration.

Row | Structure (SMILES) | outcome | AC50
1 | O=[N+]([O-])c1ccc(Oc2ccc(Cl)cc2Cl)cc1 | inactive | –
2 | Nc1ccc(Cc2ccc(N)cc2)cc1 | inactive | –
3 | Cc1ccc(N)c(N)c1 | inactive | –
4 | Cc1ccc(N=C=O)cc1N=C=O | inactive | –
5 | CC(C)(C)OOC(C)(C)CCC(C)(C)OOC(C)(C)C | inactive | –
6 | ClC1=C(Cl)C2(Cl)C3C(Cl)C=CC3C1(Cl)C2(Cl)Cl (stereo not given) | inactive | –
7 | CCOC(=O)[C@]1(c2ccccc2)Oc2ccccc2[C@@H]1N | inactive | –
8 | Clc1ccc(C(c2ccc(Cl)cc2)C(Cl)(Cl)Cl)cc1 | inactive | –
9 | N#CC(Br)Br | inactive | –
10 | CCC[CH2][Sn]([Cl])([CH2]CCC)[CH2]CCC | – | 10.9 µM (active)
11 | OCCOCCO | inactive | –
12 | C=CCc1ccc2c(c1)OCO2 | inactive | –
13 | Cn1cc(-c2ccccc2)c(=O)c(-c2cccc(C(F)(F)F)c2)c1 | inactive | –
14 | CCC(C)c1ccc(O)cc1 (stereo not given) | inactive | –
15 | Cc1cc(N=Nc2ccccc2C)ccc1N | inactive | –
16 | CC(C)(OOC(C)(C)c1ccccc1)c1ccccc1 | inactive | –
17 | [Cl-].[Cl-].[Hg+2] | inactive | –
18 | CN(C)C(=O)Nc1ccc(Cl)cc1 | inactive | –
19 | Cc1ccc([N+](=O)[O-])cc1 | inactive | –
20 | CC(O)CCO (stereo not given) | inactive | –

Row | Structure (SMILES) | outcome | AC50
21 | COP(=S)(OC)SCN1C(=O)c2ccccc2C1=O | inactive | –
22 | Brc1ccc(Oc2ccccc2)cc1 | inactive | –
23 | CC(C)COC(=O)c1ccccc1C(=O)OCC(C)C | inactive | –
24 | CC(C)(C)C(O)(CCc1ccc(Cl)cc1)Cn1cncn1 (stereo not given) | inactive | –
25 | c1ccc(C2CO2)cc1 (stereo not given) | inactive | –
26 | Clc1ccc(C(c2ccc(Cl)cc2)C(Cl)Cl)cc1 | inactive | –
27 | O=C1CCCO1 | inactive | –
28 | CCCCCCCCOC(=O)c1ccc(C(=O)OCCCCCCCC)c(C(=O)OCCCCCCCC)c1 | inactive | –
29 | CCN(CC)CCO | inactive | –
30 | c1ccc(N=Nc2ccccc2)cc1 | inactive | –
31 | CCCCCCCCCCCCCN1CC(C)OC(C)C1 (stereo not given) | inactive | –
32 | ClC1=C(Cl)[C@]2(Cl)[C@H]3[C@H]([C@@H]4C=C[C@H]3C4)[C@@]1(Cl)C2(Cl)Cl | inactive | –
33 | Nc1ccc(Cl)cc1N | inactive | –
34 | CNC(=O)Oc1cccc2c1OC(C)(C)C2 | inactive | –
35 | Nc1ccc(Oc2ccc(N)cc2)cc1 | inactive | –
36 | O=C(N[C@H](c1ccccc1)[C@@H]1CN2CCC1CC2)c1c(Cl)ccc(C(F)(F)F)c1Cl | inactive | –
37 | CCNS(=O)(=O)C(F)(F)C(F)(F)C(F)(F)C(F)(F)C(F)(F)C(F)(F)C(F)(F)C(F)(F)F | inactive | –
38 | O=C(O)C1C2CCC(O2)C1C(=O)O (stereo not given) | inactive | –
39 | CN(C)c1ccc(C(=O)c2ccc(N(C)C)cc2)cc1 | inactive | –
40 | [O-][Cl+]O | inactive | –
